PubChem BioAssay (NCI)
This is part of a sample that, as a whole, favours compounds with a hit. Of some 83,000 tested, about 20% had one in any assay.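 The endpoint reported here, percent growth, reads 100 for growth as untreated, 0 for no net growth and -100 for all cells dead.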 Unmarked numbers belong to inactive results. The source made the active and inactive calls.

Tested on: U251 CNS
Assay: NCI-60 one-dose screen, 48 h (100 = growth as untreated, 0 = no growth, -100 = all killed)
Conditions: 10 µM unless noted
Description: Growth inhibition of the U251 human tumor cell line is measured as a screen for anti-cancer activity. Cells are grown in 96 well plates and exposed to the test compound for 48 hours. Compounds are tested at a single concentration, which is 10^-5 M for most compounds. The reported endpoint is percent growth (GI% or GIPRCNT), where numbers from 0 - 100% represent growth inhibition, and numbers from -100% - 0 represent cell death. For example, a value of 40 represents 60% growth inhibition. A value of 0 means no net growth occurred over the course of the experiment. A value of -40 indicates 40% of cells at the beginning of the experiment died by the end of the experiment. A value of -100 means all cells are dead at the end of the experiment.
NCI-60 Human Tumor Cell Lines Screen was performed using the standard one-dose NCI protocol, which is described in more detail at https://dtp.cancer.gov/discovery_development/nci-60/default.htm.
Compounds with GIPRCNT values below 10 were considered active. Activity score was based on GIPRCNT using the following formula: […]
Score is 0 for GIPRCNT values of 100 or above, 50 for GIPRCNT values of 0, and 100 for GIPRCNT values of -100.

SMILES	growth
COC(=O)c1nc(-c2ccc(C)cc2)oc1S(=O)(=O)N1CCN(c2oc(-c3ccccc3)nc2C#N)CC1	99.4%
CS(=O)(=O)c1nccc(-c2c(-c3ccc(F)c(OCc4ccc(F)cc4)c3)nc3sccn23)n1	100%
O=C1c2c(c3c4cccnc4[nH]c3c3ccc4ccccc4c23)C(=O)N1CCN1CCCCC1	55.1%
COc1ccc(N)cc1C(=O)Nc1cccc(-c2cc(=O)c3c(OC)c(OC)c(OC)cc3o2)c1	49.9%
O=C(Cn1cc(CN2C(=O)c3ccc([N+](=O)[O-])cc3C2=O)nn1)Nc1ccc(F)cc1Cl	97.3%
CC1(C)CC[C@]2(C(=O)N3CCCN(CC#N)CC3)CC[C@]3(C)C(=CC[C@@H]4[C@@]5(C)CC[C@H](O)C(C)(C)[C@@H]5CC[C@]43C)[C@H]2C1	56.1%
CCN1C/C(=N\S(=O)(=O)c2ccccc2)N(CC)C1=S	97.4%
COc1ccc2c(C3=C(c4cn(C)c5ccccc45)C(=O)NC3=O)coc2c1	15.8%
CS(=O)(=O)c1nccc(-c2c(-c3ccc(F)c(OCCc4ccccc4)c3)nc3sccn23)n1	105%
COc1cc(CNC(=O)/C=C/c2ccccc2)ccc1OCC(=O)NO	101%
O=C1Nc2cc(OC(F)(F)F)ccc2Oc2ccc(-c3ccnc(N4CCNCC4)c3)cc21	-78.6% (active)
Cc1cc(=O)n2nc(-c3c[nH]c4ccccc34)sc2n1	94.2%
CC(C)C[C@H]1C(=O)O[C@H](C(C)C)C(=O)N(C)[C@@H](C(C)C)C(=O)O[C@H](C(C)C)C(=O)N(C)[C@@H](C(C)C)C(=O)O[C@H](C(C)C)C(=O)N1C	14.1%
CCN(CC)CCN1C(=O)c2c(c3c4cccnc4[nH]c3c3ccc4ccccc4c23)C1=O	63.5%
Cn1c2ccccc2c2c3c(c4c5ccc(Br)cc5oc4c21)C(=O)N(O)C3=O	60.5%
CCN1C(=O)N(CC)C2SC(N/N=C/c3ccc(F)cc3)=NC21 (stereo not given)	15%
O=C(O)c1ccc(-n2cc(CNc3ccc(Cl)cc3)c(-c3ccc(F)cc3)n2)cc1	90.4%
COc1ccc(NC(=O)[C@H](C)N)cc1C(=O)Nc1cccc(-c2cc(=O)c3c(OC)c(OC)c(OC)cc3o2)c1	56.3%
C/C(=C(/C)C1CC1CCN(C(=O)c1ccccn1)S(=O)(=O)c1ccc(C)cc1)C1CCCCC1 (stereo not given)	103%
Oc1ccc(CSc2nnc(-c3ccc(Cl)cc3)o2)c2cccnc12	10.5%

SMILES	growth
N=c1c2cc(-c3ccccc3)oc2ncn1/N=C/c1ccccc1	84.7%
Cc1ccccc1NC1CC(=O)N(c2ccc(Cl)cc2Cl)C1=O (stereo not given)	99.5%
O=C(CN1C(=O)CSC1=O)Nc1ccc(C(=O)/C=C/c2cc3ccccc3nc2Cl)cc1	77.2%
O=c1[nH]c2cc(Cl)ccc2n1C1CCN(c2ccc3nnc(Cl)n3n2)CC1	99.2%
NS(=O)(=O)c1ccc(Nc2nc(N/N=C/c3ccc([N+](=O)[O-])cc3)nc(Nc3ccccc3)n2)cc1	18.2%
CC(C)N=C(N/C(N)=N/c1nc2ccccc2s1)NC(C)C	57.6%
O=C1c2c(c3c4ccc(Br)cc4oc3c3[nH]c4ccccc4c23)C(=O)N1CCO	23.5%
CC(=O)Nc1ccc(C)c(Nc2cc(-c3ccc(-n4cccn4)cc3)[nH]n2)c1	42.5%
C#CCOc1ccccc1C(Nc1ccccc1)c1nnnn1C1CCCCC1 (stereo not given)	99.9%
COCCOc1ccc(-c2csc(NC(=O)CN3CCN(CCO)CC3)n2)cc1NS(=O)(=O)c1cccc2c(N(C)C)cccc12	49.1%
CC(C)C(=O)Nc1ccc(-c2nc(-c3cccc(O)c3)c(-c3ccnc(Br)c3)[nH]2)cc1	42.5%
COc1ccc(-c2nc(SCC(C)C)nc(N/N=C\c3cccc([N+](=O)[O-])c3)c2C#N)cc1	13%
Cc1ccc(Nc2ncnc3c2c(C)nn3-c2ccc([N+](=O)[O-])cc2)cc1	60.1%
Nc1c(C(=O)c2ccccc2)sc2nc(-c3cnccn3)cc(-c3cccs3)c12	104%
CN(c1ccc(F)cc1)S(=O)(=O)c1ccc(-c2cnc(C3CC3)o2)cc1	23.3%
Cc1[nH]nc2ccc(-c3nc4cnc(N5CCN(C)CC5)cn4c3Nc3ccc(F)cc3Br)cc12	14.4%
C=C(C)[C@@H]1CC[C@]2(C)[C@H](CC=C3[C@@H]4CC(C)(C)CC[C@]4(C(=O)NCC#CCN4CCN(C)CC4)CC[C@]32C)[C@@]1(C)CCC#N	53.6%
N#C/C(=C\c1ccc(N2CCCCC2)cc1)C(=O)Nc1sc2c(c1C#N)CCC2	96.8%
CS(=O)c1nccc(-c2c(-c3ccc(F)c(OCCc4ccc(F)cc4)c3)nc3sccn23)n1 (stereo not given)	92.6%
COc1ccc([C@H]2[C@H](O)C(=O)N2c2cc(OC)c(OC)c(OC)c2)cc1	8.04% (active)
